{
  "source": "the supplement of paper PMC7366291",
  "note": "Structures can show the parent of a compound that is named as a salt. ± gives the standard deviation of the averaged measurements.",
  "data": [
    {"test_system": "Danio rerio Tg(wt1b:EGFP) embryo, pronephros", "experiment": "pronephric angle neck segment to proximal convoluted tubule (mean of left and right), fold change vs DMSO control; higher = larger pronephric angle", "details": "25 µM; exposure: 24-48 hpf", "outline": "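Dechorionated Tg(wt1b:EGFP) zebrafish embryos were exposed to 25 μM compound in 0.5% DMSO, HEPES-buffered E3 with 0.003% PTU, from 24 to 48 hpf at 28.5°C. Pronephroi were imaged dorsally in agarose-filled 96-well plates (470 nm, 10 z-slices). On maximum projections, 16 reference points were set manually in Fiji and a macro computed distances and angles. Values more than 2 SD from the feature mean were excluded. Each feature is a fold change relative to the mean of same-day DMSO controls.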", "values": [
      {"smiles": "CCCCOc1ccc(OCCCN2CCOCC2)cc1", "note": "[Pramoxine hydrochloride]", "pronephric angle neck segment": "0.993 ± 0.033"},
      {"smiles": "CC#C[C@]1(O)CC[C@H]2[C@@H]3CCC4=CC(=O)CCC4=C3[C@@H](c3ccc(N(C)C)cc3)C[C@@]21C", "note": "[Mifepristone]", "pronephric angle neck segment": "1.0508 ± 0.001"},
      {"smiles": "CCCCCCNC(=O)n1cc(F)c(=O)[nH]c1=O", "note": "[Carmofur]", "pronephric angle neck segment": "1.72 ± 0.072"},
      {"smiles": "C#C[C@]1(O)CC[C@H]2[C@@H]3CCC4=CC(=O)CC[C@@H]4[C@H]3CC[C@@]21C", "note": "[Norethindrone]", "pronephric angle neck segment": "1 ± 0.022"},
      {"smiles": "CCOC(=O)O[C@]1(C(=O)OCCl)CC[C@H]2[C@@H]3CCC4=CC(=O)C=C[C@]4(C)[C@H]3[C@@H](O)C[C@@]21C", "note": "[Loteprednol etabonate]", "pronephric angle neck segment": "1.09 ± 0.042"},
      {"smiles": "NC(=O)c1cccnc1", "note": "[Nicotinamide]", "pronephric angle neck segment": "0.985 ± 0.059"},
      {"smiles": "Nc1cc(C(Cl)=C(Cl)Cl)c(S(N)(=O)=O)cc1S(N)(=O)=O", "note": "[Clorsulon]", "pronephric angle neck segment": "0.935 ± 0.044"},
      {"smiles": "CCCCc1cc2ccccc2c(OCCN(C)C)n1", "note": "[Dimethisoquin hydrochloride]", "pronephric angle neck segment": "0.9905 ± 0.004"},
      {"smiles": "CN1CCN(c2c(F)cc3c(=O)c(C(=O)O)cn(CCF)c3c2F)CC1", "note": "[Fleroxacin]", "pronephric angle neck segment": "1.049 ± 0.0028"},
      {"smiles": "CCN(CC)CCOC(=O)C(Cc1cccc2ccccc12)CC1CCCO1", "note": "(stereo not drawn) [Nafronyl oxalate]", "pronephric angle neck segment": "1.04 ± 0.054"},
      {"smiles": "CCCC(C(=O)OCCN(CC)CC)(c1ccccc1)c1ccccc1", "note": "[Proadifen hydrochloride]", "pronephric angle neck segment": "1.03 ± 0.037"},
      {"smiles": "O=C(O)CCC(=O)Nc1ccc(S(=O)(=O)Nc2nccs2)cc1", "note": "[Succinylsulfathiazole]", "pronephric angle neck segment": "0.997 ± 0.029"},
      {"smiles": "NC[C@H]1CC[C@H](C(=O)O)CC1", "note": "[Tranexamic acid]", "pronephric angle neck segment": "1.05 ± 0.022"},
      {"smiles": "NS(=O)(=O)c1cc(C2(O)NC(=O)c3ccccc32)ccc1Cl", "note": "(stereo not drawn) [Chlorthalidone]", "pronephric angle neck segment": "1.02 ± 0.073"},
      {"smiles": "O=C1CC2(CCCC2)CC(=O)N1CCCCN1CCN(c2ncccn2)CC1", "note": "[Buspirone hydrochloride]", "pronephric angle neck segment": "1.01 ± 0.034"},
      {"smiles": "C[N+](C)(C)CCOC(N)=O", "note": "[Carbachol]", "pronephric angle neck segment": "1.01 ± 0.047"},
      {"smiles": "Nc1nc(=O)[nH]cc1F", "note": "[Flucytosine]", "pronephric angle neck segment": "1.003 ± 0.0094"},
      {"smiles": "C=C(CC)C(=O)c1ccc(OCC(=O)O)c(Cl)c1Cl", "note": "[Ethacrynic acid]", "pronephric angle neck segment": "0.9182 ± 0.0012"},
      {"smiles": "COc1ccc2c3c1O[C@H]1C[C@@H](O)C=C[C@@]31CCN(C)C2", "note": "[Galanthamine hydrobromide]", "pronephric angle neck segment": "0.964 ± 0.029"},
      {"smiles": "CN1CCC(=C2c3ccccc3Sc3ccccc32)CC1", "note": "[Pimethixene maleate]", "pronephric angle neck segment": "1.062 ± 0.0083"},
      {"smiles": "O=C1C(O)=C([C@H]2CC[C@H](c3ccc(Cl)cc3)CC2)C(=O)c2ccccc21", "note": "[Atovaquone]", "pronephric angle neck segment": "0.959 ± 0.017"},
      {"smiles": "CC(C)(C)NC[C@H](O)COc1cccc2c1CCCC2=O", "note": "[(-) -Levobunolol hydrochloride]", "pronephric angle neck segment": "0.944 ± 0.052"},
      {"smiles": "COc1nc(C)nc(Cl)c1NC1=NCCN1", "note": "[Moxonidine]", "pronephric angle neck segment": "0.96 ± 0.0097"},
      {"smiles": "C[N+]1(CCCCC[N+]2(C)CCCC2)CCCC1", "note": "[Pentolinium bitartrate]", "pronephric angle neck segment": "1.05 ± 0.052"},
      {"smiles": "C#C[C@]1(O)CC[C@H]2[C@@H]3[C@H](C)CC4=C(CCC(=O)C4)[C@H]3CC[C@@]21C", "note": "[Tibolone]", "pronephric angle neck segment": "0.924 ± 0.078"},
      {"smiles": "N[C@@H]1CONC1=O", "note": "[D-cycloserine]", "pronephric angle neck segment": "0.9921 ± 0.0046"},
      {"smiles": "CN(C)c1nc(N(C)C)nc(N(C)C)n1", "note": "[Altretamine]", "pronephric angle neck segment": "1.06 ± 0.062"},
      {"smiles": "CN1CCN(C(c2ccccc2)c2ccc(Cl)cc2)CC1", "note": "(stereo not drawn) [Chlorcyclizine hydrochloride]", "pronephric angle neck segment": "0.966 ± 0.022"}
    ]}
  ]
}
